Rows were chosen to be rich in hits. Some 1.7% of all compounds tested hit in one or more screens of this group.
PTHR1 agonist: qHTS for PTHR1 Agonists: Primary Screen. Parathyroid hormone/parathyroid hormone-related peptide receptor (Homo sapiens), Q03431. HEK293 GP2 PTHR1 cells, GloSensor cAMP luminescence, 1 h. Potency, µM (doses to about 115 µM), usual class: activators. 410,000 tested, 0.075% active; also: nearly all actives have a fitted effect of over 55% in size
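HEK-293-derived GP2 cells expressing PTHR1 and a GloSensor cAMP reporter, 3,000/well, plated overnight, given luciferin plus IBMX (each 0.5 mM as added) for 1 h at 37 °C, then compound for 1 h at 37 °C. Luminescence was read after 15 min at room temperature.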
HEK293 tox: qHTS of GLP-1 Receptor Inverse Agonists: Cytotox Screen; HEK293 cAMP-luciferase reporter cells, luminescence, 24 h; AID 624418, 2012; Potency, µM (titrated, usually from 38.3 µM), usual class: inhibitors; 410,000 tested, 0.13% active;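 also: loss of luciferase light is scored as toxicity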
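MLSMR compounds, 24 hr on cells at 37 deg C/5% CO2; luminescence after luciferase reagent (12 min RT). Inhibition counted as the undesired cytotoxic outcome.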
GLP1R ag: qHTS of GLP-1 Receptor Agonists; AID 624172, 2012; HEK293 GLP-1R CRE-luciferase, luminescence, 4-6 h; cells express a hypersensitive GLP-1R form; Potency, µM (series often up to 45.6 µM), usual class: activators; 380,000 tested, 0.007% active; Glucagon-like peptide 1 receptor (Homo sapiens), P43220
Target sequence (P43220 whole entry, looked up): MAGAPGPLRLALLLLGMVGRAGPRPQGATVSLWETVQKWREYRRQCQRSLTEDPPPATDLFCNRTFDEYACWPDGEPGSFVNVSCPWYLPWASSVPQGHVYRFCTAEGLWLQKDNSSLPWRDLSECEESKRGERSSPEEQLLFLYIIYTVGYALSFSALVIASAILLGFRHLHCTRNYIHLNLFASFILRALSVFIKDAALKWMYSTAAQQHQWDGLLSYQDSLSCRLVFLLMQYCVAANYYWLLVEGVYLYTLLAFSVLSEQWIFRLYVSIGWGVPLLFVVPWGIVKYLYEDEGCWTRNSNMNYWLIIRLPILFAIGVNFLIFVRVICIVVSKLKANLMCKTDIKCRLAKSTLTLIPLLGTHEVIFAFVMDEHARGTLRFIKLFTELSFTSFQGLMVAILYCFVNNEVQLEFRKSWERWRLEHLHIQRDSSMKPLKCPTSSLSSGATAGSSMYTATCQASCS
GLP1R inv ag: qHTS of GLP-1 Receptor Inverse Agonists (Inhibition Mode) | 410,000 tested, 1.6% active | Potency, µM (top dose mostly 38.3 µM), hits mostly inhibitors | HEK293 GLP-1R CRE-luciferase, luminescence, 24 h; GLP-1R form is constitutively active; also: nearly all actives have a fitted effect of over 55% in size
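Stable HEK293 clone (constitutively active GLP-1R + cAMP-response luciferase); 200 cells/uL plated, 12 h pre-culture, compound 24 hr, 37 deg C/5% CO2; detection reagent 12 min RT; luminescence.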
Large screens that a line does not name were inactive. Calls follow the shape of the dose curve; as a rule, active = well fitted curve in the direction sought with a large enough effect; inconclusive = small, poorly fitted or top-dose-only effect, or another doubt; inactive = no such curve, though single readings can be large; an effect the other way counts as inactive or inconclusive.

CCOc1cccc(CNCCc2c(C)[nH]c3ccc(OC(F)(F)F)cc23)c1O	HEK293 tox inconclusive, GLP1R inv ag 5µM
COc1ccc(-n2c(/C=C/c3ccc(O)cc3)nc3ccccc3c2=O)cc1	GLP1R inv ag 10µM
C=CCN(C1=NCCN1)c1c(Cl)cccc1Cl	none (no result: PTHR1 agonist, HEK293 tox, GLP1R inv ag)
COC(=O)C1=C(c2ccc(F)cc2OCc2ccccc2)C[C@@H]2CC[C@H]1N2C(=O)NCc1cccc(C(F)(F)F)c1	GLP1R inv ag 5.62µM
Cc1ccc(-n2nc3c(=O)n(CC(=O)NCC(C)c4ccccc4)nc(C)c3c2C)cc1 (stereo not given)	GLP1R inv ag inconclusive (no result: GLP1R ag)
CCN(CC)CCOc1ccc(/C(=C(/Cl)c2ccccc2)c2ccccc2)cc1	HEK293 tox inconclusive, GLP1R inv ag 11µM
CCOP(=O)(OCC)c1nc(-c2ccc(Cl)cc2)oc1NCc1ccccc1	GLP1R inv ag inconclusive
CCOc1ccc(-c2cc(C)[n+](CCc3ccc(OC)c(OC)c3)c(-c3ccc(OCC)cc3)c2)cc1	HEK293 tox inconclusive, GLP1R inv ag 6.31µM
Fc1ccc(C2=CCN(C(c3ccc(Cl)cc3)c3nnnn3Cc3ccccc3)CC2)cc1 (stereo not given)	GLP1R inv ag 5.6µM
O=C(Cn1ncc(Cl)c(Cl)c1=O)NCC1CCCCC1	HEK293 tox 10µM, GLP1R inv ag inconclusive
O=C(CF)NC(Nc1cccc2cccnc12)C(Cl)(Cl)Cl (stereo not given)	GLP1R inv ag 10µM
O=C(Nc1cc([N+](=O)[O-])ccc1C(=O)Nc1cccnc1)c1ccccc1	HEK293 tox inconclusive
CN1CC2=Cc3ccccc3OC23Oc2ccccc2C=C3C1	HEK293 tox inconclusive, GLP1R inv ag inconclusive
Nc1cccc(Nc2nc(OC(C(F)(F)F)C(F)(F)F)nc(OC(C(F)(F)F)C(F)(F)F)n2)c1	HEK293 tox inconclusive, GLP1R inv ag 4.5µM
CCN1C(=O)NC(=O)/C(=C/c2cc(C)n(-c3sc(C)c(C)c3C#N)c2C)C1=O	HEK293 tox inconclusive, GLP1R inv ag inconclusive
O=C(NCCc1ccccc1)c1ccc2nccnc2c1	GLP1R inv ag 5µM
CCc1ccc(NC(=O)c2ccc3oc(=O)n(Cc4ccccc4)c3c2)cc1	GLP1R inv ag inconclusive (no result: GLP1R ag)
Cc1nc(Nc2ccc(F)cc2)[nH]c(=O)c1CCC(C)C	HEK293 tox inconclusive, GLP1R inv ag 7.9µM
COc1ccc2sc(-c3ccc(SC)cc3)c(-c3ccc(O)cc3)c2c1	HEK293 tox inconclusive, GLP1R inv ag 5.62µM
CC(=O)OC1(C)CC(C)C(=O)C(C(O)CC2CC(=O)NC(=O)C2)C1 (stereo not given)	none
CCOc1ccc(-c2nc(CSCC(=O)NCCc3ccc(OCC)c(OCC)c3)c(C)o2)cc1	GLP1R inv ag inconclusive (no result: GLP1R ag)
c1ccc(N2CCN(c3ncnc4c3nc3n4CCCCC3)CC2)cc1	none
COc1ccc(CS(=O)(=O)/C(Cl)=C(/Cl)C(=O)Nc2ccc(OC)nc2)cc1	HEK293 tox 11µM, GLP1R inv ag inconclusive
c1ccc2c(c1)[IH]c1ccccc1-2	HEK293 tox inconclusive, GLP1R inv ag 4.47µM
CCOC(=O)N1CCC(NC(=O)c2ccc3c(c2)N(Cc2cccc(C)c2)C(=O)c2ccccc2S3(=O)=O)CC1	GLP1R inv ag inconclusive
O=C(C1CCN(S(=O)(=O)c2ccc(Br)s2)CC1)N1CCN(c2cccc(C(F)(F)F)c2)CC1	GLP1R inv ag inconclusive (no result: GLP1R ag)
Cc1cccc(NP(=O)(Oc2ccccc2F)Oc2ccccc2F)c1	HEK293 tox inconclusive, GLP1R inv ag 11µM
CCC(=O)O[C@@](Cc1ccccc1)(c1ccccc1)[C@H](C)CN(C)C	none (no result: PTHR1 agonist, HEK293 tox, GLP1R inv ag)
O=C1C=C(c2c(O)ccc3ccccc23)c2ccccc2C1=O	HEK293 tox 10µM, GLP1R inv ag inconclusive
O=c1c2ccccc2nc(/C=C/c2ccc(O)cc2)n1-c1ccc(O)cc1	none
C[C@@H]1CCCCO[C@H](CN(C)Cc2ccccc2)[C@@H](C)CN([C@H](C)CO)C(=O)c2cc(NC(=O)c3ccccc3)ccc2O1	GLP1R inv ag inconclusive
CN1C(=O)C(=Cc2ccccc2OS(=O)(=O)c2ccccc2)C(=O)N(C)C1=O	none
O=C(CCN1CCN(CCO)CC1)N1c2ccccc2Sc2ccc(C(F)(F)F)cc21	none
O=P1(c2ccccc2)Nc2ccccc2N1c1ccccc1 (stereo not given)	GLP1R inv ag 4.5µM
O=c1[nH]c(=O)n(Cl)c(=O)n1Cl	none (no result: PTHR1 agonist, HEK293 tox, GLP1R inv ag)
CN(C)C(=O)Oc1ccc(Cl)c2cccnc12	none
CCC(=O)c1ccc2c(c1)N(CCCN(C)C)c1ccccc1S2	HEK293 tox inconclusive, GLP1R inv ag 11µM
CN1CCN(CCCN2c3ccccc3Sc3ccc(C(F)(F)F)cc32)CC1	HEK293 tox inconclusive, GLP1R inv ag 8.9µM
Brc1ccc2c(c1)C(OC1CN3CCC1CC3)c1ccccc1CS2 (stereo not given)	HEK293 tox 10µM, GLP1R inv ag inconclusive
COC(=O)C1=C(c2ccccc2OCc2ccccc2)C[C@@H]2CC[C@H]1N2C(=O)NCc1ccc(N(C)C)cc1	GLP1R inv ag inconclusive
COC(=O)C1=C(c2cccc(OCc3ccccc3)c2)C[C@@H]2CC[C@H]1N2C(=O)NCc1ccccc1C(F)(F)F	GLP1R inv ag 3.98µM
CCOc1ccccc1N1CCN(C(=O)c2ccc3c(c2)OCO3)CC1	HEK293 tox inconclusive, GLP1R inv ag inconclusive
CC(C)NCC(O)c1ccccc1Cl (stereo not given)	none (no result: PTHR1 agonist, HEK293 tox, GLP1R inv ag)
COc1ccc(NC(=O)Nc2ccc3c(c2)C(=O)N([C@H](C)CO)C[C@H](C)[C@@H](CN(C)Cc2ccc(Cl)c(Cl)c2)OCCCC[C@@H](C)O3)cc1	GLP1R inv ag 3.2µM
COc1ccccc1CNc1nc(NCc2ccccc2SC)c2sccc2n1	GLP1R inv ag inconclusive
S=C=Nc1cccc(C2(N3CCCCC3)CCCCC2)c1	HEK293 tox inconclusive, GLP1R inv ag 8.91µM
COC(=O)C1(C(=O)OC)C[C@H](c2ccc(OC)cc2)N(Cc2ccccc2OC)[C@@H]1c1cccs1	GLP1R inv ag 10µM (no result: GLP1R ag)
Cc1ccc(NP(=O)(Oc2ccccc2F)Oc2ccccc2F)cc1C	GLP1R inv ag inconclusive
COC(=O)C(O)(c1ccc(NC(=S)NC(=O)c2ccc(Cl)cc2Cl)c(C)c1)C(F)(F)F (stereo not given)	HEK293 tox inconclusive, GLP1R inv ag inconclusive
CC(C)Cn1cnc2c(c(-c3ccccc3)c(-c3ccccc3)n2Cc2ccco2)c1=N	HEK293 tox inconclusive, GLP1R inv ag 3.2µM
CCOC(=O)C(O)(c1ccc(NC(=S)NC(=O)c2ccc(Cl)cc2Cl)c(C)c1)C(F)(F)F (stereo not given)	HEK293 tox inconclusive, GLP1R inv ag 4µM
CCOc1cc2c(cc1OCC)-n1cccc1C(c1ccc(OC)c(O)c1)NC2 (stereo not given)	GLP1R inv ag inconclusive
CCc1ccc(NC(=O)c2ccc(F)c(S(=O)(=O)N3CCC4(CC3)OCCO4)c2)cc1	GLP1R inv ag inconclusive (no result: GLP1R ag)
Cc1ccc(-c2nnc(N3CCC(C)CC3)c3ccccc23)cc1C	HEK293 tox inconclusive, GLP1R inv ag 2.5µM
CC(C)Oc1ccc(C(=O)Nc2ccc3c(c2)CCCN3C(=O)c2cccs2)cc1	GLP1R inv ag inconclusive (no result: GLP1R ag)
NC1=C(Br)C(=O)c2ncccc2C1=O	HEK293 tox 4µM, GLP1R inv ag 3.2µM

Compound activity as filed in PubChem.
